High-throughput results as filed in PubChem BioAssay.
A selection: hits, their analogues and other compounds. The true share with any hit is near 0.62%.
Rango dissoc inh – prevents RanGTP from dissociating the Rango-importin beta complex; O95149+P62826; Biochemical FRET Rango-importin beta, RanGTP-induced dissociation; Potency, µM (titrated, usually from 46.1 µM); hit rate 0.071% among 340,000; AID 540253; note: nearly all actives have a fitted effect of over 45% in size
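Rango (0.1 uM)–importin beta (0.25 uM) complex; RanGTP-RCC1 trigger; 45 min RT; CFP/YFP FRET read.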
TSHR antagonist – blocks TSH signaling through the human TSH receptor | TSHR-expressing cells, TSH-stimulated cAMP HTRF, 2 h; stronger effect = lower value | activity change, negative = inhibition, % at 11.5 µM | hit rate 0.2% among 330,000 | AID 504810;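 active = activity change below a set negative limit, meaning inhibition stronger than a set level, cut at about -70% in these data; inconclusive = activity change between two set negative limits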
Target sequence (P16473 whole entry, looked up): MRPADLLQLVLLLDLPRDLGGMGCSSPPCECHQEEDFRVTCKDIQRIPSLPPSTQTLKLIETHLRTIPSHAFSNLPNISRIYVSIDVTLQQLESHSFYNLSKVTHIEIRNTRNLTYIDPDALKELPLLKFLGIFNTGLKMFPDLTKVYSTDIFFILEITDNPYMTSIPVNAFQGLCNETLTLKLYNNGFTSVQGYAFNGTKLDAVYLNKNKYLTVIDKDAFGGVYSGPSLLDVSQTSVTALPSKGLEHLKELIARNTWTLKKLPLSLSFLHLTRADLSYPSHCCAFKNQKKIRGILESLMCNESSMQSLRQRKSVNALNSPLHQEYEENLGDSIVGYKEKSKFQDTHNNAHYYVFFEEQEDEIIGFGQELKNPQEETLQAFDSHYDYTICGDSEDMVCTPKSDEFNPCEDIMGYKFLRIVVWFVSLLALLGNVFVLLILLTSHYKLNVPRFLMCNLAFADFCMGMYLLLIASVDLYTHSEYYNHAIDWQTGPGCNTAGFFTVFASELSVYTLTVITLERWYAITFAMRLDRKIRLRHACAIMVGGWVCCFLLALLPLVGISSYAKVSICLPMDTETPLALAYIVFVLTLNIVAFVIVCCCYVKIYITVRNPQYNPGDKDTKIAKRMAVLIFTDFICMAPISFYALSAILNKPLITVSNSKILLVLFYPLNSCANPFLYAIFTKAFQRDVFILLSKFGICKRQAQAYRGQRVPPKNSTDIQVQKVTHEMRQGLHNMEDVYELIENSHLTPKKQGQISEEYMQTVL
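Antagonism was scored as loss of TSH-driven cAMP in TSHR cells, stimulated with 4nM TSH (EC80) for 2 hours at 37 deg C and detected by homogeneous HTRF competition immunoassay.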
pAkt inh – Akt phosphorylation inhibition; hit rate 0.32% among 360,000; Neuro2A IGF-stimulated pAkt S473 HTRF, 20 min; stronger effect = lower value; activity change, % for hits at 50 µM; AID 651550; in the data active = activity change below about -80%; inconclusive = mostly about -51% to -80%
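Neuro2A cells (4,500/well, DMEM with 0.5% FBS) were treated with compound at a single 50 µM final concentration, stimulated with 6 nM IGF for 20 min at 37 °C, and lysed. Phospho-Akt Ser473 was read by HTRF as 665/615 ratio ×10^4.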
p53 reactivation – mutant p53 re-activation in reporter cells; hit rate 0.063% among 320,000; AID 504706; H1299 p53-A138V BP100-luciferase reporter, luminescence, 24 h; Potency, µM (titrated, usually from 92.2 µM), most hits filed as activators; active = well fitted activation curve with a large enough effect; inconclusive = small, poorly fitted or top-dose-only effect; inactive = no such curve, though single readings can be large or run the other way; note: nearly all actives have a fitted effect of over 45% in size
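p53-null H1299 cells stably carrying temperature-sensitive p53-A138V and a BP100-luciferase reporter were pinned with compounds (4-point, 1:5 series) and held 24 hrs at 37 deg C. Luminescence was read 10 min after detection reagent.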
Rango-impB inh – Rango-importin beta binding inhibition; Q14974; Potency, µM (doses to about 92.2 µM); hit rate 0.031% among 340,000; Rango CFP/YFP FRET sensor + importin beta, 45 min; note: nearly all actives have a fitted effect of over 15% in size
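FRET biosensor (snurportin 1 IBB flanked by EYFP and cerulean), 50 nM, with compound 5 min, then 0.125 microM importin beta in PBS, 1 mM DTT, 0.02% Tween-20, 0.1% BSA. CFP/YFP ratio read after 45 min at room temperature; pre-read flags interference.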
Large screens that a line does not name were inactive. Unless noted, calls come from the whole dose curve.

O=S(=O)(/C=C/c1ccccc1)NC1CCCCCC1	none
Cc1ccc2c(c1)/C(=N/O)CCS2	pAkt inh -113%
Cc1nc(SCC(=O)NCc2ccco2)c2oc3ccccc3c2n1	none
COc1cc(OC)cc(C(=O)NCCCN2CCOCC2)c1	pAkt inh -120%
COc1ccc2[nH]c(=O)c(CN(C(=O)C(C)C)c3ccccc3OC)cc2c1	none (no result: p53 reactivation)
CC(=O)Nc1ccc(SCC(=O)N(CCC#N)c2cc(C)cc(C)c2)cc1	pAkt inh -110%
Cc1cc(C)n(-c2nc3ccccc3n3cnnc23)n1	none
COc1ccc(N2CCN(CCCNC(=O)CN3CCN(Cc4ccccc4C)C3=O)CC2)cc1	pAkt inh -111%
Cc1ccc(N(Cc2cc3ccc(C)cc3[nH]c2=O)C(=O)c2ccco2)c(C)c1	none
Cc1cccc(Cn2ccc(N)n2)c1	none
COc1ccc2cc(CCNS(=O)(=O)c3ccc(NC(C)=O)cc3)c(=O)[nH]c2c1	none
Cc1ccn2cc(CCNC(=O)C3CC=CCC3C(=O)O)nc2c1 (configuration not stated)	none
O=C(CSc1ncnc2c1oc1ccccc12)Nc1cccc(Cl)c1	pAkt inh -108%
Cc1ccc2cc(CN(C(=O)c3ccco3)c3ccccc3C)c(=O)[nH]c2c1	pAkt inh -112%
Cc1cccc(C)c1OCCCn1ccnc1	TSHR antagonist -130, p53 reactivation inconclusive
COc1ccc(N2C(=O)CC(NNc3ncc(Cl)cc3Cl)C2=O)cc1 (configuration not stated)	Rango-impB inh inconclusive
Cc1oc(-c2cccc(Cl)c2)nc1CN1CCC(C(=O)NCC2CCCO2)CC1 (configuration not stated)	none (no result: pAkt inh)
Cc1cc(C)c(NC(=O)C2CCCN2C)c(C)c1 (configuration not stated)	pAkt inh -101%
Cc1nc(SCC(=O)NCCc2ccccc2)c2oc3ccccc3c2n1	none
Cn1c(O)c(N=NC(=O)c2ccccc2O)c2ccccc21	p53 reactivation inconclusive
CC(=O)N1c2ccccc2C(C)(c2ccccc2)CC1(C)C (configuration not stated)	TSHR antagonist -78
Cc1nn(Cc2ccccc2)c(C)c1NC(=O)CSc1nc(C2CC2)nc2c1cnn2-c1ccccc1	pAkt inh -114%
Cc1nc(SCC(=O)Nc2ccc(F)cc2)c2oc3ccccc3c2n1	pAkt inh -90%
Cc1nn(C)c(C)c1NC(=O)CSc1nc(Cc2ccccc2)nc2c1cnn2-c1ccccc1	none (no result: TSHR antagonist, p53 reactivation)
COc1ccc(C2C(C(=O)c3ccco3)=C(O)C(=O)N2CCOCCO)cc1OC (configuration not stated)	pAkt inh -85%
COc1ccc(C(=O)Nc2nc3ccc(S(C)(=O)=O)cc3s2)cc1	pAkt inh -85%
COc1cc(NC(=O)c2cccs2)c(OC)cc1NC(=O)Cc1ccccc1	none
O=C(Nc1ccc(OC(F)(F)F)cc1)Nc1cccc([N+](=O)[O-])c1	TSHR antagonist inconclusive, p53 reactivation 35µM
Cc1nc(SCC(=O)Nc2ccccc2)c2oc3ccccc3c2n1	pAkt inh -115%
Cn1c(=O)[nH]c(=O)c2c1nc(OC(=O)c1ccccc1)n2CC(O)COc1ccc(F)cc1 (configuration not stated)	none
COc1cccc(N/C=C/C(=O)c2ccc(C)cc2)c1	Rango dissoc inh 15µM, Rango-impB inh inconclusive
CCN(CC)c1nc2ccccc2nc1-n1nc(C)cc1C	Rango dissoc inh 15µM, Rango-impB inh inconclusive
Cn1c(=O)c2c(SCC(=O)NCC3CCCO3)nc(-c3ccccc3Cl)nc2n(C)c1=O (configuration not stated)	none
CCn1c(SCc2ccc(C(=O)Nc3nccs3)cc2)nnc1-c1ccc(NC(C)=O)cc1	pAkt inh -107%
CCOC(=O)c1ccc2c(c1)n(CC)c(/C=C/N(C)c1ccccc1)[n+]2CC	Rango dissoc inh inconclusive, Rango-impB inh inconclusive
COc1cc(/C=C/C(=O)OC(C)C(=O)Nc2c(C)n(C)n(-c3ccccc3)c2=O)ccc1O (configuration not stated)	Rango dissoc inh 23µM, Rango-impB inh inconclusive
CC1CCN(S(=O)(=O)c2ccc(Oc3ccc([N+](=O)[O-])cc3)cc2)CC1	pAkt inh -81%
CN(Cc1ccccc1)c1nc2c(c(=O)[nH]c(=O)n2C)n1Cc1ccccc1	none
CCc1ccc(S(=O)(=O)N/N=C\c2ccc3c(c2)OCO3)cc1	none
Cc1ccccc1OCC(=O)N/N=C/c1ccc([N+](=O)[O-])o1	Rango dissoc inh 16µM, Rango-impB inh inconclusive
O=C(NN=C1CCCCCC1)c1cccs1	p53 reactivation 40µM
Cc1cc(C)cc(OCC(=O)N/N=C/c2ccc([N+](=O)[O-])o2)c1	none
CCCCC1CN2CCc3c([nH]c4ccccc34)C2(C)C1 (configuration not stated)	none
CC(=O)NCCNc1nc2cc(-c3cscc3C)sc2c(=O)n1C	none (no result: Rango dissoc inh, TSHR antagonist, p53 reactivation, Rango-impB inh)
CC(=O)c1ccc(OC2(C)CCN(Cc3csc4ccccc34)C2)cc1 (configuration not stated)	none (no result: Rango dissoc inh, TSHR antagonist, p53 reactivation, Rango-impB inh)
CC1CCCN(S(=O)(=O)c2csc(C(N)=O)c2)C1 (configuration not stated)	TSHR antagonist -140
Cn1nnc(NC(=S)NC(=O)Cc2ccccc2)n1	none
O=S1(=O)CCC(NS(=O)(=O)/C=C/c2ccccc2)C1 (configuration not stated)	pAkt inh -114%
O=C(CSc1ncnc2c1oc1ccccc12)Nc1cccc(C(F)(F)F)c1	none
COC(=O)c1ccc(CSc2n[nH]c(=S)s2)o1	Rango dissoc inh inconclusive, pAkt inh -100%
COc1ccc(OC)c(NC(=O)Cn2c(CCC(=O)O)ccc2-c2cccs2)c1	pAkt inh -119% (no result: TSHR antagonist, p53 reactivation)
COc1ccc(NC(C)=O)cc1S(=O)(=O)NC1CCSc2ccccc21 (configuration not stated)	none
c1ccc(Nc2nc3ccccc3n3nnnc23)cc1	Rango dissoc inh 21µM, Rango-impB inh inconclusive
NS(=O)(=O)c1ccc(CNC(=O)CCS(=O)(=O)Cc2ccccc2)cc1	TSHR antagonist -79
